According to PubChem BioAssay AID1159580 (chemical genetic matrix, 2015):
The campaign covered roughly 5,500 compounds. About 2,000 (36%) were called active. Inconclusive results (about 18%) are left out. Cut-off read from the data, not from the text of the source: active = normalized growth mostly below about 0.91 (no sharp cut-off); inconclusive = no clear call, values can overlap the other calls; inactive = mostly above about 0.92. Some of the results follow.

Assay: chemical genetic growth profiling, strain panel (AID 1159580);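 note: tested at 20 µM; growth read once vehicle control cultures reached saturation at 30 °C; 1 = growth at the plate median or of vehicle wells; lower values mean less growth of the strain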
Conditions: S. cerevisiae deletion strains, growth OD
[1] = locus YAL013W, strain DEP1, stronger effect = lower value
[2] = locus YBR229C, strain ROT2, stronger effect = lower value
[3] = locus YDL101C, strain DUN1, stronger effect = lower value
[4] = locus YDR150W, strain NUM1, stronger effect = lower value
[5] = locus YEL061C, strain CIN8, stronger effect = lower value
[6] = locus YGR078C, strain PAC10, stronger effect = lower value
[7] = locus YGR229C, strain SMI1, stronger effect = lower value
[8] = locus YHR030C, strain SLT2, stronger effect = lower value
[9] = locus YHR087W, strain rtc3, stronger effect = lower value
[10] = locus YJR043C, strain POL32, stronger effect = lower value
[11] = locus YJR075W, strain HOC1, stronger effect = lower value
[12] = locus YLR039C, strain RIC1, stronger effect = lower value
[13] = locus YLR058C, strain SHM2 (second series), stronger effect = lower value
[14] = locus YLR085C, strain ARP6, stronger effect = lower value
[15] = locus YLR262C, strain YPT6, stronger effect = lower value
[16] = locus YML094W, strain GIM5, stronger effect = lower value
[17] = locus YMR219W, strain ESC1, stronger effect = lower value
[18] = locus YMR263W, strain SAP30, stronger effect = lower value
[19] = locus YMR307W, strain GAS1, stronger effect = lower value
[20] = locus YNL153C, strain GIM3, stronger effect = lower value
[21] = locus YNL298W, strain CLA4 (second series), stronger effect = lower value
[22] = locus YNL322C, strain KRE1, stronger effect = lower value
[23] = locus YNR030W, strain Alg12, stronger effect = lower value
[24] = locus YOL006C, strain TOP1, stronger effect = lower value
[25] = locus YPL055C, strain LGE1, stronger effect = lower value
[26] = locus YPL241C, strain CIN2, stronger effect = lower value
[27] = locus YPR135W, strain CTF4, stronger effect = lower value
[28] = locus YJL187C, strain SWE1, stronger effect = lower value

Measured: normalized growth

Brc1ccc(-c2ccn[nH]2)s1
active: [12] 0.703 | [14] 0.721 | [15] 0.67 | [20] 0.906 | [24] 0.715 | [26] 0.525
inactive: [1] 0.978 | [2] 0.966 | [3] 0.971 | [4] 1.02 | [5] 0.938 | [6] 0.973 | [7] 0.955 | [8] 0.938 | [9] 0.993 | [10] 1 | [11] 0.971 | locus YKL190W, strain CNB1, stronger effect = lower value 0.949 | [13] 0.963 | [16] 0.886 | [17] 0.968 | [18] 1.02 | [19] 0.953 | locus YNL128W, strain TEP1, stronger effect = lower value 0.94 | [21] 0.936 | [22] 0.97 | [23] 0.939 | [25] 1.07 | [27] 0.789

CN(C)C=Nc1nnc(Sc2nc3cc(Cl)ccc3s2)s1
active: [8] 0.631 | [12] 0.757 | [14] 0.707 | [17] 0.932 | [24] 0.71 | [25] 0.796 | [26] 0.848
inactive: [1] 0.939 | [2] 0.958 | [3] 0.977 | [4] 0.968 | [5] 0.93 | [6] 0.983 | [9] 0.914 | [28] 0.938 | [10] 0.966 | [11] 0.974 | [13] 0.969 | [15] 0.826 | [16] 0.909 | [18] 0.957 | [20] 0.962 | [21] 0.887 | [22] 0.987 | [23] 0.93 | [27] 0.698

CN(C)C=Nc1nnc(SCc2ccc(C(=O)Oc3ccc(F)cc3F)cc2)s1
inactive: [1] 0.989 | [2] 1.05 | [3] 1.02 | [4] 0.939 | [5] 1.01 | [6] 1.01 | [7] 1.01 | [8] 0.931 | [9] 1.02 | [28] 1.01 | [10] 0.949 | [11] 1.03 | [12] 1.08 | [13] 1.01 | [14] 0.919 | [15] 1.04 | [16] 0.973 | [17] 1.01 | [18] 0.924 | [19] 0.915 | [20] 1.02 | [21] 1 | [22] 1.03 | [23] 0.989 | [24] 1.07 | [25] 0.855 | [26] 0.996 | [27] 0.926

CN(C)C=Nc1nnc(Sc2nc3c(Cl)cc(Cl)cc3s2)s1
inactive: locus YAR019C, strain CDC15, stronger effect = lower value 0.959 | locus YBL105C, strain PKC1, stronger effect = lower value 0.969 | locus YBR135W, strain CKS1, stronger effect = lower value 0.973 | locus YBR136W, strain MEC1, stronger effect = lower value 0.968 | locus YBR160W, strain CDC28, stronger effect = lower value 0.977 | locus YDL017W, strain CDC7, stronger effect = lower value 0.976 | locus YDL028C, strain MPS1, stronger effect = lower value 0.975 | [3] 0.972 | locus YDL108W, strain KIN28, stronger effect = lower value 0.976 | locus YDL132W, strain cdc53, stronger effect = lower value 0.964 | locus YDL214C, strain PRR2, stronger effect = lower value 0.97 | locus YDR052C, strain DBF4, stronger effect = lower value 0.972 | locus YDR054C, strain cdc34, stronger effect = lower value 0.954 | locus YDR226W, strain ADK1, stronger effect = lower value 0.961 | locus YDR477W, strain SNF1, stronger effect = lower value 0.944 | locus YER123W, strain YCK3, stronger effect = lower value 0.953 | locus YER133W, strain GLC7, stronger effect = lower value 0.925 | locus YFL009W, strain cdc4, stronger effect = lower value 0.963 | locus YFL029C, strain CAK1, stronger effect = lower value 0.959 | locus YFR003C, strain YPI1, stronger effect = lower value 0.973 | locus YFR019W, strain FAB1, stronger effect = lower value 0.975 | locus YFR028C, strain CDC14, stronger effect = lower value 0.969 | locus YGR040W, strain KSS1, stronger effect = lower value 0.943 | locus YGR052W, strain FMP48, stronger effect = lower value 1 | locus YGR092W, strain DBF2, stronger effect = lower value 0.929 | [8] 1.11 | locus YHR079C, strain IRE1, stronger effect = lower value 0.946 | locus YHR082C, strain KSP1, stronger effect = lower value 1.07 | locus YHR205W, strain SCH9, stronger effect = lower value 1.01 | locus YIL147C, strain SLN1, stronger effect = lower value 0.964 | locus YJL095W, strain BCK1, stronger effect = lower value 0.937 | locus YJL128C, strain PBS2, stronger effect = lower value 0.944 | locus YJL157C, strain FAR1, stronger effect = lower value 0.941 | locus YJR016C, strain ILV3, stronger effect = lower value 0.967 | locus YJR066W, strain TOR1 (second series), stronger effect = lower value 0.924 | locus YJR066W, strain TOR1, stronger effect = lower value 1.01 | locus YKL048C, strain ELM1, stronger effect = lower value 1.01 | locus YKL067W, strain YNK1, stronger effect = lower value 0.958 | locus YKL101W, strain HSL1, stronger effect = lower value 1.01 | locus YKL193C, strain SDS22, stronger effect = lower value 0.968 | locus YKL203C, strain TOR2, stronger effect = lower value 0.96 | locus YLR113W, strain HOG1, stronger effect = lower value 0.964 | locus YLR133W, strain CKI1, stronger effect = lower value 0.968 | locus YLR403W, strain SFP1, stronger effect = lower value 0.924 | locus YML070W, strain DAK1, stronger effect = lower value 0.98 | locus YMR001C, strain CDC5, stronger effect = lower value 0.969 | locus YMR205C, strain PFK2 (second series), stronger effect = lower value 0.99 | locus YMR277W, strain FCP1, stronger effect = lower value 0.962 | locus YNL006W, strain LST8, stronger effect = lower value 0.969 | locus YNL020C, strain ARK1, stronger effect = lower value 0.966 | locus YNL161W, strain CBK1, stronger effect = lower value 0.967 | locus YNL183C, strain NPR1, stronger effect = lower value 0.995 | locus YNL207W, strain RIO2, stronger effect = lower value 0.959 | locus YNL222W, strain SSU72, stronger effect = lower value 0.97 | locus YNL307C, strain MCK1 (second series), stronger effect = lower value 0.979 | locus YOL078W, strain AVO1, stronger effect = lower value 0.973 | locus YOL136C, strain PFK27, stronger effect = lower value 0.984 | locus YOR061W, strain CKA2, stronger effect = lower value 0.944 | locus YOR119C, strain RIO1, stronger effect = lower value 1 | locus YOR231W, strain MKK1, stronger effect = lower value 0.954 | locus YOR329C, strain SCD5, stronger effect = lower value 0.968 | locus YPL031C, strain PHO85, stronger effect = lower value 0.9 | locus YPL153C, strain RAD53, stronger effect = lower value 0.913 | locus YPL204W, strain HRR25, stronger effect = lower value 0.903 | locus YPL209C, strain IPL1, stronger effect = lower value 0.975 | locus YPL256C, strain CLN2, stronger effect = lower value 1.1 | locus YPR025C, strain CCL1, stronger effect = lower value 0.971 | locus YPR106W, strain ISR1, stronger effect = lower value 0.98 | locus YPR111W, strain DBF20, stronger effect = lower value 0.957 | strain NNK1, stronger effect = lower value 0.974 | strain TSCII, stronger effect = lower value 0.957

C[C@H](O)C(=O)C1=Nc2c(nc(N)[nH]c2=O)NC1
inactive: [1] 0.952 | locus YAL040C, strain CLN3, stronger effect = lower value 0.966 | locus YCL061C, strain MRC1 (second series), stronger effect = lower value 0.983 | locus YDR363W, strain ESC2, stronger effect = lower value 0.952 | locus YER002W, strain NOP16, stronger effect = lower value 1.04 | [6] 0.998 | [11] 0.98 | [18] 0.983 | [19] 0.983 | locus YNL175C, strain NOP13, stronger effect = lower value 1.01 | locus YNL197C, strain WHI3, stronger effect = lower value 1.01 | locus YNL224C, strain SQS1, stronger effect = lower value 0.997 | [22] 0.955 | locus YOR083W, strain WHI5 (second series), stronger effect = lower value 0.996 | [25] 0.971
